Results on 38 molecules are retold here after PubChem BioAssay (EPA / NIEHS).

Some structures have more than one record in an assay (separate samples or runs), and their calls can disagree. The source made the active and inactive calls. Rule for the calls: active = hit-call score of the fitted dose curve at least 0.9, where 1 is the maximum; inactive = score below 0.9.

The experiment is described as follows: ATG_CRE_CIS: Attagene CIS-FACTORIAL HepG2 Assay for human cAMP Responsive Element (CRE) binding protein 3 (AID 2282926). The settings on record: HepG2 CRE cis-reporter, Attagene multiplexed mRNA; actives raise or lower the signal. The method, then:
ATG_CIS is a cell-based, multiplexed-readout assay that uses HepG2, a human liver cell line, with measurements taken at 24 hours after chemical dosing in a 24-well plate.ATG_CRE_CIS is one of 52 assay component(s) measured or calculated from the ATG_CIS assay. It is designed to make measurements of mRNA induction, a form of inducible reporter, as detected with fluorescence intensity signals by Reverse transcription polymerase chain reaction (RT-PCR) and Capillary electrophoresis technology.Data from the assay component ATG_CRE_CIS was analyzed into 1 assay endpoint. This assay endpoint, ATG_CRE_CIS, was analyzed with bidirectional fitting relative to DMSO as the negative control and baseline of activity. Using a type of inducible reporter, measures of mRNA for gain or loss-of-signal activity can be used to understand the reporter gene at the transcription factor-level as they relate to the gene CREB3. Furthermore, this assay endpoint can be referred to as a primary readout, because this assay has produced multiple assay endpoints where this one serves a reporter gene function. To generalize the intended target to other relatable targets, this assay endpoint is annotated to the dna binding intended target family, where the subfamily is basic leucine zipper.
Human liver HepG2 cells are transiently transfected with multiple reporter transcription units (MRTUs) in 6-well plates using FuGene 6 reagent (Roche; 3 ml FuGene/1 mg DNA). The MRTU constructs are regulated by a cis-regulating element (promoter). […] A major difference between the CIS and TRANS system is that in CIS activities of endogenous TFs are measured, whereas the TRANS assay evaluates changes in activities of exogenous, chimeric NR-Gal4 proteins. […] At the end of 24 hour incubation, total RNA was isolated using TriZol reagent (Invitrogen). The isolated RNA is then reverse-transcribed using oligo(dT) primer and Mo-MLV reverse transcriptase (Invitrogen) with DNAse I (Ambion) treatment for 30 min. The one-tenth of the produced cDNA was amplified by PCR using Taq DNA polymerase (Invitrogen) and two reporter sequence-specific primers. The PCR products were fluorescently labeled by primer extension with 6-arboxyfluorescein (6-FAM) 5'-labeled reporter sequence-specific primer (2 min at 95 C, 20 s at 68 C and 10 min at 72 C) and these products were digested with 5U of HpaI (New England Biolabs) for 2h at 37 C. The fragments were purified using Qiaquick PCR columns (Qiagen), analyzed on an ABI 3130xL genetic analyzer (Applied Biosystems) with peak positions identified by using a set of X-rhodamine (ROX)-labeled MapMarker1000 molecular weight standards (BioVentures). The raw capillary electrophoresis data was processed using Attagraph software (Attagene).
`COC(OC(C)=O)c1ccccc1` (stereo not given): the call was inactive. Still for that read-out and setting: under `CC/C=C\CCOC(C)=O` stands “inactive”. On the same count and under the same terms, under `FC(F)(F)C(F)(F)C(F)(F)CI` stands “inactive”; under `O=C(O)C(F)(F)C(F)(F)C(F)(F)C(F)(F)C(F)(F)C(F)(F)C(F)(F)C(F)(F)C(F)(F)C(F)(F)C(F)(F)C(F)(F)F`, “inactive”; under `CCCCCCC(C)OC(=O)CCCCC(=O)OC(C)CCCCCC` (stereo not given), “inactive”. As for `FC(F)(F)C(F)(F)C(F)(F)C(F)(F)C(F)(F)C(F)(F)CC1CO1` (stereo not given), the molecule was called inactive. On the same count and under the same terms, the value for `O[Si](c1ccccc1)(c1ccccc1)c1ccccc1` was “inactive”. On the same count and under the same terms, under `CCCCOc1ccc(N)cc1` stands “inactive”; under `CCCCCCCOC(=O)c1ccccc1C(=O)OCCCCCCC`, “inactive”. Same read-out and setting: under `CCc1ccc(C(c2ccc(CC)cc2)C(Cl)Cl)cc1` stands “inactive”; under `C(=C(c1ccccc1)c1ccccc1)c1ccccc1`, “inactive”. As for `O=C(O)C(F)(F)C(F)(F)C(F)(F)C(F)(F)C(F)(F)C(F)(F)C(F)(F)C(F)(F)Cl`, the AC50 is 50 µM (active) and the molecule was classed as inactive. `CCCCC(CC)COP(=O)(O)OCC(CC)CCCC` (stereo not given): the call was inactive. Regarding `N=C(N)C(F)(F)C(F)(F)C(F)(F)C(F)(F)C(F)(F)C(F)(F)C(F)(F)F`, the molecule was called inactive. Same read-out and setting: the value for `OCCCC(F)(F)C(F)(F)C(F)(F)F` was “inactive”. Still for that read-out and setting: the value for `FC(F)(F)C(F)(F)C(F)(F)C(F)(F)C(F)(F)C(F)(F)C(F)(F)Br` was “inactive”; that for `CCCCCCCCC(F)(F)C(F)(F)C(F)(F)C(F)(F)C(F)(F)C(F)(F)F` was “inactive”; that for `C=CC(=O)OCC(F)(F)C(F)(F)C(F)(F)C(F)(F)C(F)(F)C(F)(F)C(F)(F)F` was “inactive”.

As to `CNC(=S)NC`, the result was inactive. Still for that read-out and setting: under `CC/C=C\CCOC(=O)c1ccccc1` stands “inactive”. On the same count and under the same terms, the value for `O=C(C=Cc1ccccc1)OCC=Cc1ccccc1` was “inactive”; that for `O=C(O)C(F)(OC(F)(F)C(F)(OC(F)(F)C(F)(OC(F)(F)C(F)(F)C(F)(F)F)C(F)(F)F)C(F)(F)F)C(F)(F)F` (stereo not given) was “inactive”. For the molecule `OCCCC(F)(F)C(F)(F)C(F)(F)C(F)(F)C(F)(F)C(F)(F)C(F)(F)F`, the AC50 was 51.4 µM (active) and the molecule was called inactive. Turning to `C#C[C@]1(O)CC[C@H]2[C@@H]3CCc4cc(OC)ccc4[C@H]3CC[C@@]21C`, the molecule was classed as inactive. The same measure, in the same setting: the value for `C=CC(F)(F)C(F)(F)C(F)(F)C(F)(F)C(F)(F)C(F)(F)C(F)(F)C(F)(F)F` was “inactive”; that for `O=C(O)C(F)(F)C(F)(F)OC(F)(F)F` was “inactive”. For the molecule `OCC(F)(F)C(F)(F)C(F)(F)C(F)(F)C(F)(F)C(F)F`, the molecule was called inactive. Consider `O=C(O)C(F)(F)C(F)(F)F`, for which the outcome was inactive.

On to `O=C(O)C(F)(F)C(F)(F)C(F)(F)F`, for which the outcome was inactive.

As for `FC(F)(F)C(F)(F)C(F)(F)C(F)(F)C(F)(F)C(F)(F)C(F)(F)C(F)(F)F`, the result was inactive.

Turning to `O=P(O)(O)OCCC(F)(F)C(F)(F)C(F)(F)C(F)(F)C(F)(F)C(F)(F)F`, the call was inactive. On the same count and under the same terms, the value for `O=S(=O)(OCC(F)F)C(F)(F)F` was “inactive”; that for `CCCCCCS` was “inactive”.

On to `FC(F)(F)C(F)(F)C(F)(F)N(C(F)(F)C(F)(F)C(F)(F)F)C(F)(F)C(F)(F)C(F)(F)F`, for which the molecule was called inactive. Still for that read-out and setting: the value for `OCC(F)(F)C(F)(F)C(F)(F)F` was “inactive”; that for `FC1CC(F)(F)C(F)(F)C1(F)F` (stereo not given) was “inactive”. In the case of `C=CC(F)(F)C(F)(F)C(F)(F)C(F)(F)C(F)(F)C(F)(F)C(F)(F)C(F)(F)C=C`, the outcome was inactive. On the same count and under the same terms, the value for `C=C(C)C(=O)OCC(F)(F)C(F)(F)C(F)(F)C(F)(F)C(F)(F)C(F)(F)C(F)(F)F` was “inactive”.

What is called AC50 is the midpoint of the concentration-response curve, whichever way the signal moves.
